Where “and” joins values, the source holds several entries; their conditions need not be identical. Identical values can stand only once. Out of some 5,500 compounds screened, about 2,000 (36%) were called active. Inconclusive results (about 18%) are left out. Rule as the data show it: active = normalized growth mostly below about 0.91 (no sharp cut-off); inconclusive = no clear call, values can overlap the other calls; inactive = mostly above about 0.92. This is one part of the list.
Test: chemical genetic growth profiling, strain panel (AID 1159580);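 also: tested at 20 µM; growth read once vehicle control cultures reached saturation at 30 °C; 1 = growth at the plate median or of vehicle wells; lower values mean less growth of the strain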
Settings: S. cerevisiae deletion strains, growth OD

Measured: normalized growth

CN(Cc1cnc2nc(N)nc(N)c2n1)c1ccc(C(=O)N[C@H](CCC(=O)O)C(=O)O)cc1
inactive: locus YAL040C, strain CLN3, hits give low values 1 | locus YER002W, strain NOP16, hits give low values 0.996 | locus YNL175C, strain NOP13, hits give low values 1 | locus YNL197C, strain WHI3, hits give low values 1.01 | locus YNL224C, strain SQS1, hits give low values 0.981 | locus YOR083W, strain WHI5 (second series), hits give low values 1.04 | locus YPL241C, strain CIN2, hits give low values 0.984

Nc1nc2ncc(CNc3ccc(C(=O)N[C@@H](CCC(=O)O)C(=O)O)cc3)nc2c(=O)[nH]1
inactive: locus YAL021C, strain ccr4, hits give low values 0.993 | locus YAL026C, strain drs2, hits give low values 1.01 | locus YAL030W, strain snc1, hits give low values 0.998 | locus YBL061C, strain skt5, hits give low values 1 | locus YBR009C, strain hhf1, hits give low values 1.01 | locus YBR021W, strain FUR4, hits give low values 1.04 | locus YBR023C, strain chs3, hits give low values 0.995 | locus YBR171W, strain sec66, hits give low values 0.996 | locus YBR229C, strain ROT2, hits give low values 0.992 | locus YBR231C, strain swc5, hits give low values 0.996 | locus YBR279W, strain paf1, hits give low values 0.996 | locus YCL011C, strain gbp2, hits give low values 1 | locus YCL016C, strain dcc1, hits give low values 0.998 | locus YCL029C, strain bik1, hits give low values 0.976 | locus YCL061C, strain MRC1, hits give low values 0.998 | locus YCL069W, strain vba3, hits give low values 1 | locus YCR088W, strain abp1, hits give low values 1 | locus YDL005C, strain med2, hits give low values 1 | locus YDL035C, strain GPR1, hits give low values 0.995 | locus YDL040C, strain nat1, hits give low values 0.995 | locus YDL074C, strain BRE1, hits give low values 0.993 | locus YDL101C, strain DUN1, hits give low values 0.996 | locus YDL185W, strain tfp1, hits give low values 0.956 | locus YDL192W, strain arf1, hits give low values 0.976 | locus YDR001C, strain nth1, hits give low values 0.997 | locus YDR069C, strain doa4, hits give low values 0.999 | locus YDR101C, strain arx1, hits give low values 0.982 | locus YDR137W, strain rgp1, hits give low values 1.03 | locus YDR159W, strain sac3, hits give low values 1.01 | locus YDR162C, strain NBP2, hits give low values 1.02 | locus YDR195W, strain ref2 0.993 | locus YDR297W, strain sur2, hits give low values 0.997 | locus YDR318W, strain mcm21, hits give low values 0.99 | locus YDR334W, strain swr1, hits give low values 1 | locus YDR335W, strain msn5, hits give low values 0.997 | locus YDR388W, hits give low values 0.976 | locus YDR392W, strain spt3, hits give low values 0.941 | locus YDR502C, strain sam2, hits give low values 0.986 | locus YEL003W, strain gim4, hits give low values 1.01 | locus YEL037C, strain rad23, hits give low values 1 | locus YEL061C, strain CIN8 (second series), hits give low values 1 | locus YEL061C, strain CIN8, hits give low values 0.988 | locus YER015W, strain faa2, hits give low values 1 | locus YER016W, strain bim1, hits give low values 1.01 | locus YER110C, hits give low values 0.952 | locus YER111C, strain swi4, hits give low values 0.985 | locus YER155C, strain BEM2 (second series), hits give low values 1.01 | locus YER155C, strain BEM2, hits give low values 0.986 | locus YER167W, strain BCK2, hits give low values 0.99 | locus YFR010W, strain ubp6, hits give low values 1.01 | locus YGL078C, strain dbp3, hits give low values 0.998 | locus YGL086W, strain mad1, hits give low values 0.968 | locus YGL167C, strain pmr1, hits give low values 1 | locus YGL173C, strain kem1, hits give low values 0.996 | locus YGL227W, strain vid30, hits give low values 0.993 | locus YGL240W, strain doc1, hits give low values 1.02 | locus YGL248W, strain PDE1, hits give low values 1.01 | locus YGL253W, strain hxk2, hits give low values 0.993 | locus YGR078C, strain PAC10, hits give low values 1.03 | locus YGR135W, strain pre9, hits give low values 1 | locus YGR252W, strain gcn5, hits give low values 1.21 | locus YHR013C, strain ard1, hits give low values 1 | locus YHR027C, strain rpn1, hits give low values 1 | locus YHR030C, strain SLT2, hits give low values 0.971 and 1.02 | locus YHR079C, strain IRE1 (second series), hits give low values 0.972 | locus YHR079C, strain IRE1, hits give low values 1.03 | locus YHR094C, strain hxt1, hits give low values 0.989 | locus YHR129C, strain ARP1, hits give low values 0.99 | locus YHR142W, strain chs7, hits give low values 0.989 | locus YHR200W, strain rpn10, hits give low values 0.985 | locus YIL066C, strain RNR3, hits give low values 1 | locus YIL073C, strain SPO22, hits give low values 0.922 | locus YIL125W, strain kgd1, hits give low values 0.94 | locus YIR030C, strain dcg1, hits give low values 0.985 | locus YJL092W, strain hpr5, hits give low values 0.995 | locus YJL095W, strain BCK1 (second series), hits give low values 0.992 | locus YJL095W, strain BCK1, hits give low values 1.05 and 1.02 | locus YJL115W, strain asf1, hits give low values 1 | locus YJL129C, strain trk1, hits give low values 0.993 | locus YJL134W, strain LCB3, hits give low values 0.979 | locus YJL154C, strain vps35, hits give low values 1 | locus YJL164C, strain tpk1, hits give low values 0.994 | locus YJL166W, strain qcr8, hits give low values 0.995 | locus YJL168C, strain set2, hits give low values 1.01 | locus YJL187C, strain SWE1 (second series), hits give low values 1.01 | locus YJL187C, strain SWE1, hits give low values 0.999 | locus YJR043C, strain POL32, hits give low values 1.01 | locus YJR066W, strain TOR1, hits give low values 0.959 | locus YKL009W, strain mrt4, hits give low values 0.954 | locus YKL068W, hits give low values 0.98 | locus YKL085W, strain MDH1 (second series), hits give low values 0.981 | locus YKL085W, strain MDH1, hits give low values 0.981 | locus YKL160W, strain elf1, hits give low values 0.987 | locus YKL190W, strain CNB1, hits give low values 0.985 | locus YKR001C, strain vps1, hits give low values 0.975 | locus YKR026C, strain gcn3, hits give low values 1 | locus YKR091W, strain srl3, hits give low values 1 | locus YLL001W, strain dnm1, hits give low values 0.967 | locus YLL026W, hits give low values 0.997 | locus YLL041C, strain sdh2, hits give low values 0.998 | locus YLR027C, strain aat2, hits give low values 1 | locus YLR039C, strain RIC1, hits give low values 0.987 | locus YLR058C, strain SHM2, hits give low values 0.991 | locus YLR102C, strain apc9, hits give low values 0.957 | locus YLR113W, strain HOG1, hits give low values 1.02 | locus YLR221C, strain rsa3, hits give low values 0.995 | locus YLR258W, strain gsy2, hits give low values 0.998 | locus YLR262C, strain YPT6 (second series), hits give low values 0.998 | locus YLR262C, strain YPT6, hits give low values 1 | locus YLR268W, strain sec22, hits give low values 0.963 | locus YLR320W, strain mms22, hits give low values 0.992 | locus YLR330W, strain CHS5, hits give low values 0.979 | locus YLR342W, strain FKS1 (second series), hits give low values 1.01 | locus YLR342W, strain FKS1, hits give low values 0.995 | locus YLR357W, strain rsc2, hits give low values 1.01 | locus YLR370C, strain arc18, hits give low values 0.994 | locus YLR371W, strain rom2, hits give low values 0.98 | locus YLR384C, strain iki3, hits give low values 1.01 | locus YLR418C, strain cdc73, hits give low values 1.04 | locus YML016C, strain PPZ1, hits give low values 0.989 | locus YML032C, strain rad52, hits give low values 0.985 | locus YML120C, strain ndi1, hits give low values 0.995 | locus YML124C, strain tub3, hits give low values 0.991 | locus YMR058W, strain fet3, hits give low values 1 | locus YMR078C, strain ctf18, hits give low values 0.982 | locus YMR125W, strain sto1, hits give low values 0.993 | locus YMR129W, hits give low values 1 | locus YMR205C, strain PFK2, hits give low values 0.992 | locus YMR223W, strain ubp8, hits give low values 0.998 | locus YMR231W, strain pep5, hits give low values 1 | locus YMR263W, strain SAP30, hits give low values 0.995 | locus YMR307W, strain GAS1, hits give low values 1.19 | locus YNL067W, strain RPL9B, hits give low values 1.02 | locus YNL071W, strain lat1, hits give low values 1 | locus YNL153C, strain GIM3, hits give low values 1.03 | locus YNL183C, strain NPR1, hits give low values 0.947 | locus YNL209W, strain ssb2, hits give low values 0.998 | locus YNL233W, strain BNI4, hits give low values 1.03 | locus YNL248C, strain rpa49, hits give low values 0.994 | locus YNL250W, strain rad50, hits give low values 0.981 | locus YNL271C, strain bni1, hits give low values 0.997 | locus YNL298W, strain CLA4, hits give low values 0.989 | locus YNL307C, strain MCK1, hits give low values 0.98 | locus YNL322C, strain KRE1 (second series), hits give low values 0.998 | locus YNL322C, strain KRE1, hits give low values 0.987 | locus YNR049C, strain mso1, hits give low values 0.999 | locus YNR052C, strain pop2, hits give low values 0.994 | locus YOL012C, strain htz1 0.994 | locus YOL147C, strain pex11, hits give low values 0.985 | locus YOR001W, strain rrp6, hits give low values 0.984 | locus YOR061W, strain CKA2, hits give low values 0.99 | locus YOR069W, strain VPS5, hits give low values 0.981 | locus YOR070C, strain gyp1, hits give low values 0.996 | locus YOR080W, strain dia2, hits give low values 1 | locus YOR083W, strain WHI5, hits give low values 0.985 | locus YOR106W, strain vam3, hits give low values 1.02 | locus YOR136W, strain idh2, hits give low values 0.987 | locus YOR144C, strain elg1, hits give low values 0.987 | locus YOR184W, strain ser1, hits give low values 0.963 | locus YOR231W, strain MKK1, hits give low values 1.03 | locus YOR265W, strain rbl2, hits give low values 1.01 | locus YOR270C, strain vph1, hits give low values 0.99 | locus YOR290C, strain snf2, hits give low values 1.02 | locus YOR316C, strain cot1, hits give low values 0.988 | locus YPL051W, strain arl3, hits give low values 0.997 | locus YPL078C, strain atp4, hits give low values 0.996 | locus YPL106C, strain sse1, hits give low values 0.963 | locus YPL240C, strain hsp82, hits give low values 0.985 | locus YPL256C, strain CLN2, hits give low values 1.02 | locus YPR119W, strain clb2, hits give low values 0.976 | locus YPR141C, strain kar3, hits give low values 0.979 | locus YPR163C, strain tif3, hits give low values 0.993 | locus YPR167C, strain met16, hits give low values 0.97 | strain wtn01, hits give low values 0.971

Reference: PubChem BioAssay AID1159580 (chemical genetic matrix, 2015)
